Reference: PubChem BioAssay (NCI)
“And” between values parts separate entries of the source, which are not always exact repeats. Equal values may be shown once. The panel holds about 83,000 compounds, 20% with a hit somewhere; the sample as a whole holds those more often.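 Activity criterion: percent growth below 10, measured after cells in 96-well plates were exposed to a single compound concentration for 48 hours.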 The source made the active and inactive calls.

Key:
Test in all cases: NCI-60 one-dose screen, 48 h (100 = growth as untreated, 0 = no growth, -100 = all killed)
EKVX NSCLC = test system: EKVX NSCLC
SN12C renal = test system: SN12C renal
UO-31 renal = test system: UO-31 renal
TK-10 renal = test system: TK-10 renal
ACHN renal = conditions: 10 µM unless noted
A498 renal = test system: A498 renal
CCRF-CEM leukemia = test system: CCRF-CEM leukemia
MOLT-4 leukemia = test system: MOLT-4 leukemia
SR leukemia = test system: SR leukemia
OVCAR-8 ovarian = test system: OVCAR-8 ovarian
OVCAR-5 ovarian = test system: OVCAR-5 ovarian
OVCAR-4 ovarian = test system: OVCAR-4 ovarian
SK-OV-3 ovarian = conditions: 10 µM unless noted
IGROV1 ovarian = test system: IGROV1 ovarian
OVCAR-3 ovarian = test system: OVCAR-3 ovarian
HS 578T breast = conditions: 10 µM unless noted
NCI/ADR-RES ovarian = test system: NCI/ADR-RES ovarian
CAKI-1 renal = test system: CAKI-1 renal
RPMI-8226 leukemia = conditions: 10 µM unless noted

Measured: growth

COc1ccc(CCn2cnn3c(=O)c4ccccc4nc3c2=O)cc1OC
inactive: EKVX NSCLC; 10 µM unless noted 106% | SN12C renal; 10 µM unless noted 107% and 101% | UO-31 renal; 10 µM unless noted 93.3% and 91.9% | TK-10 renal; 10 µM unless noted 114% and 106% | ACHN renal 101% and 109% | A498 renal; 10 µM unless noted 90.6% and 129% | CCRF-CEM leukemia; 10 µM unless noted 97.6% | MOLT-4 leukemia; 10 µM unless noted 102% and 112% | SR leukemia; 10 µM unless noted 99.4% and 90.8% | OVCAR-8 ovarian; 10 µM unless noted 104% and 110% | OVCAR-5 ovarian; 10 µM unless noted 99.8% and 121% | OVCAR-4 ovarian; 10 µM unless noted 97.3% and 112% | SK-OV-3 ovarian 112% and 108% | IGROV1 ovarian; 10 µM unless noted 115% | OVCAR-3 ovarian; 10 µM unless noted 103% and 115% | HS 578T breast 98.3% and 115% | NCI/ADR-RES ovarian; 10 µM unless noted 101% and 107%

S=c1nc[nH]c2nc[nH]c12
15.9% (inactive) and -6.1% (active): TK-10 renal; 750 µM
active: CAKI-1 renal; 10 µM 7.07%
inactive: EKVX NSCLC; 10 µM 89.9% | EKVX NSCLC; 50 µM 73.9% | SN12C renal; 10 µM 69.5% | SN12C renal; 50 µM 31.5% | UO-31 renal; 10 µM 34% | UO-31 renal; 50 µM 36.2% | TK-10 renal; 10 µM 33.1% | CAKI-1 renal; 50 µM 21% | A498 renal; 10 µM 71.1% | A498 renal; 50 µM 47.5% | CCRF-CEM leukemia; 10 µM 13% | CCRF-CEM leukemia; 50 µM 16.8% | MOLT-4 leukemia; 10 µM 10.6% | MOLT-4 leukemia; 50 µM 13.3% | SR leukemia; 10 µM 18.1% | SR leukemia; 50 µM 26.6% | RPMI-8226 leukemia 24.9% | OVCAR-8 ovarian; 10 µM 26.6% | OVCAR-8 ovarian; 50 µM 24% | OVCAR-5 ovarian; 10 µM 44.7% | OVCAR-5 ovarian; 50 µM 31.3% | OVCAR-4 ovarian; 10 µM 50.2% | OVCAR-4 ovarian; 50 µM 30.9% | SK-OV-3 ovarian 36.2% | IGROV1 ovarian; 10 µM 70.5% | IGROV1 ovarian; 50 µM 32.3% | OVCAR-3 ovarian; 10 µM 29.6% | OVCAR-3 ovarian; 50 µM 23.3% | NCI/ADR-RES ovarian; 10 µM 22.8% | NCI/ADR-RES ovarian; 50 µM 24.9%

CCN(CC)Cc1cc2[nH]c3c4ccc(Cl)cc4ncc3c2cc1OC
-7.12% (active) and 99.3% (inactive): HS 578T breast
-21.5% (active) and 61% (inactive): CCRF-CEM leukemia; 10 µM unless noted
inactive: SN12C renal; 10 µM unless noted 72.9% and 78.8% | UO-31 renal; 10 µM unless noted 110% and 66.2% | TK-10 renal; 10 µM unless noted 123% and 89.8% | ACHN renal 83.7% and 73.4% | CAKI-1 renal; 10 µM unless noted 31.9% and 81.3% | A498 renal; 10 µM unless noted 146% and 106% | MOLT-4 leukemia; 10 µM unless noted 40.4% | OVCAR-8 ovarian; 10 µM unless noted 83.2% and 80.6% | OVCAR-5 ovarian; 10 µM unless noted 98% and 98.6% | SK-OV-3 ovarian 83.8% and 105% | IGROV1 ovarian; 10 µM unless noted 293% and 63.1% | OVCAR-3 ovarian; 10 µM unless noted 87.5% | NCI/ADR-RES ovarian; 10 µM unless noted 78.1% and 102%
33.3% (inactive) and -1.1% (active): OVCAR-4 ovarian; 10 µM unless noted
active: SR leukemia; 10 µM unless noted -49.9% and -13.8% | RPMI-8226 leukemia -39.2%

CCCCCCC(C)CC1=C(O)c2ccccc2C(=O)C1=O (configuration not stated)
inactive: EKVX NSCLC; 10 µM unless noted 62% | SN12C renal; 10 µM unless noted 46.6% | UO-31 renal; 10 µM unless noted 42.7% | TK-10 renal; 10 µM unless noted 60.5% | A498 renal; 10 µM unless noted 54.3% | CCRF-CEM leukemia; 10 µM unless noted 33.3% | MOLT-4 leukemia; 10 µM unless noted 26.6% | SR leukemia; 10 µM unless noted 61.7% | OVCAR-8 ovarian; 10 µM unless noted 56.6% | OVCAR-5 ovarian; 10 µM unless noted 62.4% | OVCAR-4 ovarian; 10 µM unless noted 46.3% | SK-OV-3 ovarian 78% | IGROV1 ovarian; 10 µM unless noted 41.5% | OVCAR-3 ovarian; 10 µM unless noted 46.5% | HS 578T breast 75.3% | NCI/ADR-RES ovarian; 10 µM unless noted 50.2%

CCn1c2ccc(N(C)C)cc2c2cc(N(C)C)ccc21
inactive: EKVX NSCLC; 10 µM unless noted 88% | SN12C renal; 10 µM unless noted 104% | UO-31 renal; 10 µM unless noted 94.5% | TK-10 renal; 10 µM unless noted 118% | ACHN renal 99.9% | CAKI-1 renal; 10 µM unless noted 98.4% | A498 renal; 10 µM unless noted 86.2% | CCRF-CEM leukemia; 10 µM unless noted 85.5% | MOLT-4 leukemia; 10 µM unless noted 96.9% | SR leukemia; 10 µM unless noted 94% | RPMI-8226 leukemia 80.4% | OVCAR-8 ovarian; 10 µM unless noted 97.3% | OVCAR-5 ovarian; 10 µM unless noted 99.6% | OVCAR-4 ovarian; 10 µM unless noted 24.9% | SK-OV-3 ovarian 94.8% | IGROV1 ovarian; 10 µM unless noted 107% | NCI/ADR-RES ovarian; 10 µM unless noted 98.5%
active: OVCAR-3 ovarian; 10 µM unless noted 5.93%

Cc1cnc(N)s1
inactive: SN12C renal; 10 µM unless noted 97.2% | UO-31 renal; 10 µM unless noted 81.6% | TK-10 renal; 10 µM unless noted 114% | CAKI-1 renal; 10 µM unless noted 96.9% | A498 renal; 10 µM unless noted 103% | CCRF-CEM leukemia; 10 µM unless noted 99.4% | MOLT-4 leukemia; 10 µM unless noted 103% | SR leukemia; 10 µM unless noted 101% | RPMI-8226 leukemia 95.9% | OVCAR-8 ovarian; 10 µM unless noted 92.8% | OVCAR-5 ovarian; 10 µM unless noted 90.7% | OVCAR-4 ovarian; 10 µM unless noted 103% | SK-OV-3 ovarian 89.7% | IGROV1 ovarian; 10 µM unless noted 103% | OVCAR-3 ovarian; 10 µM unless noted 105% | HS 578T breast 89.4% | NCI/ADR-RES ovarian; 10 µM unless noted 101%

COc1ccc([N+](=O)[O-])cc1OC
inactive: EKVX NSCLC; 10 µM unless noted 98.6% and 102% | SN12C renal; 10 µM unless noted 99.6% and 108% | UO-31 renal; 10 µM unless noted 76.2% and 99.1% | TK-10 renal; 10 µM unless noted 98.9% and 108% | ACHN renal 99% and 93.5% | CAKI-1 renal; 10 µM unless noted 93.8% and 102% | A498 renal; 10 µM unless noted 73.1% and 128% | CCRF-CEM leukemia; 10 µM unless noted 89.6% and 102% | MOLT-4 leukemia; 10 µM unless noted 91.2% and 104% | SR leukemia; 10 µM unless noted 89.4% and 108% | RPMI-8226 leukemia 106% | OVCAR-8 ovarian; 10 µM unless noted 89.6% and 94.5% | OVCAR-5 ovarian; 10 µM unless noted 101% and 98.3% | OVCAR-4 ovarian; 10 µM unless noted 104% | SK-OV-3 ovarian 114% and 119% | IGROV1 ovarian; 10 µM unless noted 111% and 109% | OVCAR-3 ovarian; 10 µM unless noted 113% and 114% | HS 578T breast 112% and 132% | NCI/ADR-RES ovarian; 10 µM unless noted 102% and 104%
